Data taken from PubChem BioAssay AID1347075 (National Center for Advancing Translational Sciences (NCATS), 2019).
Hit rate of the full screen: of about 400,000 compounds, about 5,500 (1.4%) were called active. Roughly 9% stayed inconclusive and do not appear here. The sample holds actives, similar compounds and a random draw of the others, so the mix is not that of the screen. Calls follow the shape of the dose curve; as a rule, active = well fitted cell-killing curve with a large enough effect; inconclusive = small, poorly fitted or top-dose-only effect, or effect the other way; inactive = flat fitted curve, though single readings scatter.
% is scaled to controls: 0 for no effect and ±100 for the full control effect; potency is read from the fitted curve at half-maximal effect.

Test: qHTS assay for MDR1-selective chemotherapeutics: Primary screen using the parental adenocarcinoma cell KB-3-1; also: nearly all actives have a fitted effect of over 60% in size
Conditions: KB-3-1 viability, CellTiter-Glo ATP luminescence, 72 h; series mostly up to 46.1 µM; activity change, negative = cytotoxic: at the top concentration
Summary of the method: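 KB-3-1 parental drug-naive adenocarcinoma cells in DMEM/10% FBS, incubated 72 h at 37 C with pin-transferred compounds across a concentration series. Viability by CellTiter-Glo luminescence; concentration-response curves fitted after normalization.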
With `O=C(NCc1ccc(Cl)cc1)c1ccc2c(c1)nnn2C1CCCC1` the “activity change, negative = cytotoxic” value was -5.59% (inactive).
For `Nc1ncnc2nnsc12`, the “activity change, negative = cytotoxic” value was 44% (inactive).
For `COc1ccc(CCNC(=O)c2cc3cccc4c3n2CC(C)S4)c(OC)c1OC` (stereo not given), the “activity change, negative = cytotoxic” value was -27.6% (inactive).
With `COc1cccc(-c2cnc3c(NC(C)=O)cc(-c4cccc(NC(C)=O)c4)cn23)c1` the “activity change, negative = cytotoxic” value was 0% (inactive).
With `O=C(CCS(=O)(=O)c1cc(Br)cc2c1N(C(=O)C1CC1)CC2)Nc1ccc(C(F)(F)F)cc1` the “activity change, negative = cytotoxic” value was 4.76% (inactive).
In the case of `COC(=O)c1sccc1S(=O)(=O)N(CC(=O)Nc1ccc(C)c(F)c1)c1ccc(C)c(C)c1`, the “activity change, negative = cytotoxic” value is reported as -20% (inactive).
For `CCN(CC)CCCNC(=O)c1cc2c(=O)[nH]c3ccc(C)cc3c2s1`, the “activity change, negative = cytotoxic” value was -17.6% (inactive).
In the case of `COc1cccc(-c2cnc3c(NC(C)=O)cc(-c4cc(F)ccc4OC)cn23)c1`, the Potency is reported as 16.4 µM (active).
For `C/C(=N/Nc1ccc(Cl)cc1)c1cnnc(-c2ccccc2)n1`, the “activity change, negative = cytotoxic” value was 2.92% (inactive).
With `O=C(NCCCN1CCOCC1)c1cn(-c2ccccc2)nc1-c1ccc(F)cc1` the “activity change, negative = cytotoxic” value was 2.18% (inactive).
In the case of `CCCN(C(=O)Cn1ncc2c([nH]c3ccc(C)cc32)c1=O)c1ccccc1C`, the “activity change, negative = cytotoxic” value is reported as 0.221% (inactive).
With `COC(=O)c1scc(-c2ccc(C)cc2)c1S(=O)(=O)Nc1cc(Cl)c(OC)cc1OC` the “activity change, negative = cytotoxic” value was -0.714% (inactive).
In the case of `CCOc1ccc(Br)cc1S(=O)(=O)N1CCC(C(=O)O)CC1`, the “activity change, negative = cytotoxic” value is reported as -15.3% (inactive).
With `CC1CCN(c2ccc(C(=O)NCc3ccc4c(c3)OCO4)cc2[N+](=O)[O-])CC1` the “activity change, negative = cytotoxic” value was 3.15% (inactive).
In the case of `COc1ccccc1-c1cc(NC(C)=O)c2ncc(-c3ccc(F)cc3)n2c1`, the “activity change, negative = cytotoxic” value is reported as 0% (inactive).
In the case of `COc1ccc(-c2nc(=N)sn2-c2ccccc2)cc1`, the “activity change, negative = cytotoxic” value is reported as -25.8% (inactive).
In the case of `Cn1c(-c2ccccc2)c[n+]2c1CCCCC2`, the “activity change, negative = cytotoxic” value is reported as -0.0167% (inactive).
For `CCOC(=O)c1cccc(NC(=O)Cn2cnc3nc4c(cc3c2=O)CCCC4)c1`, the “activity change, negative = cytotoxic” value was 8.88% (inactive).
For `C=CC(=O)OCCOCCOCCOCCOC(=O)C=C`, the Potency was 10.3 µM (active).
With `Cn1cc(S(=O)(=O)N2CCCCCC2)cc1C(=O)N1CCN(c2ccc(F)cc2)CC1` the “activity change, negative = cytotoxic” value was -0.904% (inactive).
For `O=c1cc(-c2ccccc2)[nH]c2cc(F)ccc12`, the Potency was 1.64 µM (active).
With `CC[C@]1(O)C[C@@H]2CN(CCc3c([nH]c4ccccc34)[C@@](C(=O)OC)(c3cc4c(cc3OC)N(C)[C@H]3[C@@](O)(C(=O)OC)[C@H](OC(C)=O)[C@]5(CC)C=CCN6CC[C@]43[C@@H]65)C2)C1` the Potency was 0.164 µM (active).
In the case of `COc1ccc(NC(C)=O)cc1NC(=O)CN1CCN(c2ccc(F)cc2)CC1`, the “activity change, negative = cytotoxic” value is reported as 1.07% (inactive).
For `O=C(NC1CCCCC1)c1ccc(Cn2c(SCc3ccccc3)nc3cccnc32)cc1`, the “activity change, negative = cytotoxic” value was 7.78% (inactive).
In the case of `COc1ccc(-c2ccc(=O)n(CC(=O)Nc3ccc(Br)cc3F)n2)cc1`, the “activity change, negative = cytotoxic” value is reported as 3.64% (inactive).
With `CCOc1ccccc1N(C)C(=O)c1cc2c(s1)-c1ccccc1OC2` the “activity change, negative = cytotoxic” value was 3.52% (inactive).
In the case of `CNC(=O)c1cccc2nc3ccccc3nc12`, the Potency is reported as 16.4 µM (active).
With `O=C(CSc1nc2c(c(=O)[nH]1)CN(Cc1ccc(F)cc1)CC2)Nc1ccccc1Cl` the “activity change, negative = cytotoxic” value was -1.45% (inactive).
In the case of `COc1ccc(NC(=O)N2CCCn3nc(C)cc32)cc1OC`, the “activity change, negative = cytotoxic” value is reported as -2.38% (inactive).
In the case of `COc1ccc(CN2CCOC2=O)cc1OC`, the “activity change, negative = cytotoxic” value is reported as 4.09% (inactive).
